An excerpt weighted towards active compounds, which were near 9.4% of everything screened.
NPC1 promoter act – activates the NPC1 promoter; Huh7 NPC1 promoter luciferase reporter, 24 h; 320,000 compounds, 2.4% hits; Potency, µM (series often up to 9.22 µM), for inactives: at the top dose activation, actives largely listed as activators; note: % of control where 0% means no effect; nearly all actives have a fitted effect of over 60% in size
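Huh7 cells stably carrying NPC1 promoter–luciferase, plated in Opti-MEM with 10% FBS for 2 h, were exposed to compound in DMSO for 24 h at 37 °C; luciferase reagent was added for 10 min and luminescence read.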
ELG1 genotoxic – inducers of genotoxicity in HEK293T ELG1-luciferase cells. HEK293T ELG1-luciferase reporter, luminescence, 16 h. Potency, µM (highest dose often 46 µM), for the others: top-dose activity change, positive = activation, most hits filed as activators. AID 504466. 330,000 compounds, 1.3% hits; note: % of control where 0% means no effect; nearly all actives have a fitted effect of over 60% in size
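Cells (2,000/well) expressing the ELG1-luciferase fusion are dosed by pin tool and kept 16 hr at 37 °C, 5% CO2. Signal comes from ONE-Glo luciferase reagent after 30 min at room temperature.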
SMN2 splice enh – enhancers of SMN2 splice variant expression. HEK293 SMN2-luciferase splicing reporter, luminescence, 30-36 h. Potency, µM (top dose mostly 46.1 µM), without a hit: at the highest dose activity change, positive = activation, most hits filed as activators. 210,000 compounds, 2.8% hits. AID 1458; note: % of control where 0% means no effect; nearly all actives have a fitted effect of over 55% in size
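HEK293 cells carry an SMN2 minigene-luciferase reporter in which exon 7 inclusion puts luciferase in frame. Cells were seeded at 2000 cells/well, attached for 10-12 hours, then exposed to compounds for 30-36 hours at 37C before ONE-Glo luminescence.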
Rab9 prom act – Rab9 promoter activation; 320,000 compounds, 2.8% hits; Potency, µM (highest dose often 9.22 µM), without a hit: top-dose activation, negative = inhibition, hits mostly activators; Huh7 Rab9 promoter-luciferase reporter, luminescence, 24 h; note: % of control where 0% means no effect; nearly all actives have a fitted effect of over 60% in size
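Cell-based reporter: Huh7 stable for Rab9 promoter-driven luciferase, plated in reduced-serum medium with 10% FBS at 1500 cells/well, compound-treated 24 h at 37 °C, luminescence read after 10 min reagent.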
FLuc counter – inhibits or activates purified firefly luciferase, miR-21 counter-screen; 360,000 compounds, 6.9% hits; Potency, µM (titrated, usually from 57.5 µM), without a hit: at the top dose activity change, negative = inhibition, most hits filed as inhibitors; purified FLuc, Km substrates, luminescence inhibition; P08659;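 note: plate controls were vehicle for no effect and reference inhibitor for full effect; nearly all actives have a fitted effect of over 55% in size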
Target sequence (P08659 whole entry, looked up): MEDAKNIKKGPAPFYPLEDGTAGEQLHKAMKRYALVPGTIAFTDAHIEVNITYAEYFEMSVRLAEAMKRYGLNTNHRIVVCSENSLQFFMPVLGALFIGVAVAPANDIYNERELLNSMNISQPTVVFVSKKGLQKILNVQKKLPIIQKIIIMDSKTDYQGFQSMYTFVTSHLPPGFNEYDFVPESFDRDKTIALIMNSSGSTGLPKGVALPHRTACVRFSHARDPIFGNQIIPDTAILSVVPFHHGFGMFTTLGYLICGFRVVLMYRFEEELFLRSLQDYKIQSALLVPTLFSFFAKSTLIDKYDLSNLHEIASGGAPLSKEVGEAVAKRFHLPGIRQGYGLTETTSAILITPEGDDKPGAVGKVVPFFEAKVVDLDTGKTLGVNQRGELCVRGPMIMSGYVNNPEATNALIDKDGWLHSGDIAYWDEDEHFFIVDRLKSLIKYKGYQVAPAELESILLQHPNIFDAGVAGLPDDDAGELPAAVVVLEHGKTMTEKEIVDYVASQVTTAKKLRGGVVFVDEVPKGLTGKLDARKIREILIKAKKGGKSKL
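Biochemical qHTS of compounds, final roughly 60 µM downward over six points, against 10 nM purified firefly luciferase using Km concentrations of substrates (10 uM D-luciferin, 10 uM ATP) in Tris acetate pH 7.5 buffer; luminescence output.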
ELG1 DNA repair – ELG1-dependent DNA repair inhibition; Potency, µM (titrated, usually from 46.1 µM), for inactives: top-dose activity change, negative = inhibition, actives largely listed as inhibitors; HEK293T ELG1-luciferase reporter, luminescence, 16 h; DNA damage induced by 5-fluorouridine; 330,000 compounds, 2.3% hits; note: % is set by controls: 0 for no effect and ±100 for the full control effect; nearly all actives have a fitted effect of over 55% in size
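In this reporter screen, reduction of luminescence relative to DMSO vehicle indicated activity. Compounds and 5-fluorouridine were added together to 2,000 cells per well, incubated for 16 hr at 37 °C, then developed with ONE-Glo.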
Numbers without * were called inactive; ? = inconclusive; . = no result shown; [ ] = dose if it differs, or a comment. Calls come from the whole dose curve; as a rule, active = well fitted curve in the direction sought with a large enough effect; inconclusive = small, poorly fitted or top-dose-only effect, or another doubt; inactive = no such curve, though single readings can be large; an effect the other way counts as inactive or inconclusive. Potency is the fitted concentration of half-maximal effect.

SMILES	NPC1 promoter act	ELG1 genotoxic	SMN2 splice enh	Rab9 prom act	FLuc counter	ELG1 DNA repair
Cc1ccc(C(=O)O)cc1NC(=S)NC(=O)c1ccc(-c2ccccc2)cc1	?	?	.	?	1.51µM*	?
COc1ccc(CCNCc2c(C(=O)O)c(C)n(Cc3c(F)cccc3Cl)c2C)cc1OC	.	.	-1.5%	.	0.3%	.
CCNC(=O)CC1C(=O)N(c2ccccc2)C(=O)N1Cc1ccc(F)cc1 (centres undefined)	.	.	-1.1%	.	-2.3%	.
CC(=O)Nc1ccc(OCC(=O)N2CCC(Cc3ccccc3)CC2)cc1	-4.2%	-3.7%	-31.1%	-2.1%	-10.6%	?
CC(C)CC(C(=O)NCC1CCN(Cc2ccc(F)cc2)CC1)N1Cc2ccccc2C1=O (centres undefined)	.	.	.	.	-1.2%	.
Cc1ccc(C(=O)NC2(O)C(=O)c3ccccc3C2=O)cc1C	-2.7%	-1.7%	.	-2.3%	2.39µM*	-18.6%
COc1ccc(OC)c(N=C(C)C2=C(O)COC2=O)c1	-22.9%	8.3%	11.2µM*	-7.8%	4.1%	-5.4%
CCCOCc1ccc(O)c2ncccc12	-44.9%	-6.2%	.	-29.1%	0.7%	7.3µM*
CCOC(=O)C1CCN(C(=O)c2cc3c(ccc4ccccc43)o2)CC1	2.51µM*	9.2µM*	.	0.447µM*	12µM*	?
CCOC(=O)CSC1=NC(=O)/C(=C/c2ccc(Br)cc2)S1	-5.3%	?	.	-9.3%	15.1µM*	?
N/C(=N\OC(=O)C(c1ccccc1)c1ccccc1)c1ccccn1	-2.0%	6.0%	-4.3%	-2.1%	5.3%	?
CCn1c(C)nc2cc(S(=O)(=O)N3CCCCC3)ccc21	4.1%	1.5%	-33.8%	4.5%	-2.2%	18.4µM*
CC(C)(C)c1ccc(C(=O)N2CCC(C(=O)NCc3ccco3)CC2)cc1	10.4%	6.2%	2.51µM*	11.1%	-18.0%	20.3%
COc1ccccc1C1=NC(c2ccc(C)cc2)N=C1C (centres undefined)	?	-8.4%	?	?	15.1µM*	?
C/C(=N/NC(=O)c1ccc(Br)o1)c1cccc(NC(=O)c2ccc(C)o2)c1	0.9%	-2.3%	13.1%	12.8%	10.7µM*	?
COc1ccc(-c2nc(C#N)c(NCCCn3ccnc3)o2)cc1OC	24.0%	?	6.31µM*	20.2%	15.1µM*	?
Cc1c2cnn(-c3ccccc3)c(=O)c2c(C)n1CCCC(=O)Nc1cccc(F)c1	.	.	-11.6%	.	2.0%	.
O=C(Nc1nc(-c2cccs2)cs1)c1cc2ccccc2oc1=O	22.6%	5.0%	11.3%	?	2.69µM*	?
CCCN1CCN(c2ncc3c(n2)CCN(Cc2ccc(OC)c(OC)c2OC)C3)CC1	.	.	.	.	-1.3%	.
COc1ccc2nc(NS(=O)(=O)c3ccc(NC(C)=O)cc3)sc2c1	0.0%	2.3%	1.6%	20.8%	1.9%	11.3%
CCOc1ccc(CNC(=O)C2=Cc3cc(Br)ccc3OC2)cc1OC	.	.	.	.	-8.3%	.
CCn1cc(C(=O)NCCCOC)c(=O)c2cc(S(=O)(=O)N(C)C3CCCCC3)ccc21	-8.2%	-0.5%	-6.0%	-4.8%	-1.4%	?
O=C(NCc1ccccc1F)C(=O)NCC(c1ccco1)S(=O)(=O)c1cccs1 (centres undefined)	.	.	.	.	0.0%	.
Cc1ccc(C(=O)NC(=S)Nc2cccc(NC(=O)c3ccccc3Cl)c2)cc1[N+](=O)[O-]	-1.3%	-1.5%	-3.4%	-8.2%	-15.2%	18.4µM*
COc1ccc(S(=O)(=O)NCc2ccc3c(c2)CCN3C(=O)c2ccc(C)cc2)cc1Cl	.	.	.	.	3.8%	.
Cc1ccc(C(=O)NCc2nnc(SCC(=O)Nc3ccccc3)n2C)cc1	0.0%	-1.9%	-1.7%	-2.3%	21.3µM*	10.1%
O=C(Nc1c(F)cc(F)cc1Br)c1cc(S(=O)(=O)N2CCN(c3ccccn3)CC2)ccc1F	-11.0%	-9.7%	-56.7%	-1.6%	4.1%	?
